Measurements: PubChem BioAssay AID1159580 (chemical genetic matrix, 2015)
About 2,000 (36%) of roughly 5,500 compounds were called active. Roughly 18% stayed inconclusive and do not appear here. Cut-off read from the data, not from the text of the source: active = normalized growth mostly below about 0.91 (no sharp cut-off); inconclusive = no clear call, values can overlap the other calls; inactive = mostly above about 0.92. The list shows a part of the results.

Assay: chemical genetic growth profiling, strain panel (AID 1159580);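 note: tested at 20 µM; growth read once vehicle control cultures reached saturation at 30 °C; 1 = growth at the plate median or of vehicle wells; lower values mean less growth of the strain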
Conditions: growth OD

Measured: normalized growth

CC(C)NCC(O)c1ccc2ccccc2c1 (stereo not drawn)
inactive: S. cerevisiae deletion strains, locus YJR066W, strain TOR1, stronger effect = lower value 0.936 | S. cerevisiae deletion strains, locus YJR075W, strain HOC1, stronger effect = lower value 1.02 | S. cerevisiae deletion strains, locus YKL009W, strain mrt4, stronger effect = lower value 0.998 | S. cerevisiae deletion strains, locus YKL068W, stronger effect = lower value 0.997 | S. cerevisiae deletion strains, locus YKL085W, strain MDH1 (second series), stronger effect = lower value 0.996 | S. cerevisiae deletion strains, locus YKL085W, strain MDH1, stronger effect = lower value 0.996 | S. cerevisiae deletion strains, locus YKL160W, strain elf1, stronger effect = lower value 0.994 | S. cerevisiae deletion strains, locus YKR001C, strain vps1, stronger effect = lower value 1.03 | S. cerevisiae deletion strains, locus YKR026C, strain gcn3, stronger effect = lower value 1 | S. cerevisiae deletion strains, locus YKR091W, strain srl3, stronger effect = lower value 1 | S. cerevisiae deletion strains, locus YLL001W, strain dnm1, stronger effect = lower value 1 | S. cerevisiae deletion strains, locus YLL026W, stronger effect = lower value 0.998 | S. cerevisiae deletion strains, locus YLL041C, strain sdh2, stronger effect = lower value 0.998 | S. cerevisiae deletion strains, locus YLR027C, strain aat2, stronger effect = lower value 1 | S. cerevisiae deletion strains, locus YLR039C, strain RIC1, stronger effect = lower value 1.04 | S. cerevisiae deletion strains, locus YLR058C, strain SHM2, stronger effect = lower value 1.01 | S. cerevisiae deletion strains, locus YLR102C, strain apc9, stronger effect = lower value 0.988 | S. cerevisiae deletion strains, locus YLR113W, strain HOG1, stronger effect = lower value 1.05 | S. cerevisiae deletion strains, locus YLR221C, strain rsa3, stronger effect = lower value 1.02 | S. cerevisiae deletion strains, locus YLR258W, strain gsy2, stronger effect = lower value 0.996 | S. cerevisiae deletion strains, locus YLR262C, strain YPT6 (second series), stronger effect = lower value 0.984 | S. cerevisiae deletion strains, locus YLR262C, strain YPT6, stronger effect = lower value 1.07 | S. cerevisiae deletion strains, locus YLR268W, strain sec22, stronger effect = lower value 0.989 | S. cerevisiae deletion strains, locus YLR320W, strain mms22, stronger effect = lower value 1.01 | S. cerevisiae deletion strains, locus YLR330W, strain CHS5, stronger effect = lower value 1.01 | S. cerevisiae deletion strains, locus YLR342W, strain FKS1 (second series), stronger effect = lower value 1.03 | S. cerevisiae deletion strains, locus YLR342W, strain FKS1, stronger effect = lower value 0.999 | S. cerevisiae deletion strains, locus YLR357W, strain rsc2, stronger effect = lower value 0.984 | S. cerevisiae deletion strains, locus YLR370C, strain arc18, stronger effect = lower value 1.02 | S. cerevisiae deletion strains, locus YLR371W, strain rom2, stronger effect = lower value 0.989 | S. cerevisiae deletion strains, locus YLR384C, strain iki3, stronger effect = lower value 1 | S. cerevisiae deletion strains, locus YLR418C, strain cdc73, stronger effect = lower value 0.997 | S. cerevisiae deletion strains, locus YML016C, strain PPZ1, stronger effect = lower value 1 | S. cerevisiae deletion strains, locus YML032C, strain rad52, stronger effect = lower value 1.01 | S. cerevisiae deletion strains, locus YML120C, strain ndi1, stronger effect = lower value 0.991 | S. cerevisiae deletion strains, locus YML124C, strain tub3, stronger effect = lower value 0.991 | S. cerevisiae deletion strains, locus YMR058W, strain fet3, stronger effect = lower value 1 | S. cerevisiae deletion strains, locus YMR078C, strain ctf18, stronger effect = lower value 0.998 | S. cerevisiae deletion strains, locus YMR125W, strain sto1, stronger effect = lower value 0.982 | S. cerevisiae deletion strains, locus YMR129W, stronger effect = lower value 0.98 | S. cerevisiae deletion strains, locus YMR205C, strain PFK2, stronger effect = lower value 0.981 | S. cerevisiae deletion strains, locus YMR223W, strain ubp8, stronger effect = lower value 0.997 | S. cerevisiae deletion strains, locus YMR231W, strain pep5, stronger effect = lower value 1 | S. cerevisiae deletion strains, locus YMR307W, strain GAS1, stronger effect = lower value 1.06 | S. cerevisiae deletion strains, locus YNL067W, strain RPL9B, stronger effect = lower value 1.04 | S. cerevisiae deletion strains, locus YNL071W, strain lat1, stronger effect = lower value 1 | S. cerevisiae deletion strains, locus YNL153C, strain GIM3, stronger effect = lower value 1.05 | S. cerevisiae deletion strains, locus YNL183C, strain NPR1, stronger effect = lower value 0.968 | S. cerevisiae deletion strains, locus YNL209W, strain ssb2, stronger effect = lower value 1 | S. cerevisiae deletion strains, locus YNL233W, strain BNI4, stronger effect = lower value 1.04 | S. cerevisiae deletion strains, locus YNL248C, strain rpa49, stronger effect = lower value 0.998 | S. cerevisiae deletion strains, locus YNL250W, strain rad50, stronger effect = lower value 0.992 | S. cerevisiae deletion strains, locus YNL271C, strain bni1, stronger effect = lower value 1.01 | S. cerevisiae deletion strains, locus YNL298W, strain CLA4, stronger effect = lower value 1 | S. cerevisiae deletion strains, locus YNL307C, strain MCK1, stronger effect = lower value 0.994 | S. cerevisiae deletion strains, locus YNL322C, strain KRE1 (second series), stronger effect = lower value 1 | S. cerevisiae deletion strains, locus YNL322C, strain KRE1, stronger effect = lower value 1.01 | S. cerevisiae deletion strains, locus YNR049C, strain mso1, stronger effect = lower value 0.999 | S. cerevisiae deletion strains, locus YNR052C, strain pop2, stronger effect = lower value 0.997 | S. cerevisiae deletion strains, locus YOL012C, strain htz1 1.41 | S. cerevisiae deletion strains, locus YOL147C, strain pex11, stronger effect = lower value 1 | S. cerevisiae deletion strains, locus YOR001W, strain rrp6, stronger effect = lower value 1 | S. cerevisiae deletion strains, locus YOR061W, strain CKA2, stronger effect = lower value 1.01 | S. cerevisiae deletion strains, locus YOR069W, strain VPS5, stronger effect = lower value 1.01 | S. cerevisiae deletion strains, locus YOR070C, strain gyp1, stronger effect = lower value 1 | S. cerevisiae deletion strains, locus YOR080W, strain dia2, stronger effect = lower value 0.998 | S. cerevisiae deletion strains, locus YOR083W, strain WHI5, stronger effect = lower value 0.991 | S. cerevisiae deletion strains, locus YOR106W, strain vam3, stronger effect = lower value 1.04 | S. cerevisiae deletion strains, locus YOR136W, strain idh2, stronger effect = lower value 0.997 | S. cerevisiae deletion strains, locus YOR144C, strain elg1, stronger effect = lower value 0.99 | S. cerevisiae deletion strains, locus YOR184W, strain ser1, stronger effect = lower value 0.978 | S. cerevisiae deletion strains, locus YOR231W, strain MKK1, stronger effect = lower value 1.06 | S. cerevisiae deletion strains, locus YOR265W, strain rbl2, stronger effect = lower value 0.99 | S. cerevisiae deletion strains, locus YOR270C, strain vph1, stronger effect = lower value 1.02 | S. cerevisiae deletion strains, locus YOR290C, strain snf2, stronger effect = lower value 0.993 | S. cerevisiae deletion strains, locus YOR316C, strain cot1, stronger effect = lower value 0.992 | S. cerevisiae deletion strains, locus YPL051W, strain arl3, stronger effect = lower value 1.01 | S. cerevisiae deletion strains, locus YPL055C, strain LGE1, stronger effect = lower value 1.06 | S. cerevisiae deletion strains, locus YPL078C, strain atp4, stronger effect = lower value 1.01 | S. cerevisiae deletion strains, locus YPL106C, strain sse1, stronger effect = lower value 0.983 | S. cerevisiae deletion strains, locus YPL240C, strain hsp82, stronger effect = lower value 0.997 | S. cerevisiae deletion strains, locus YPL256C, strain CLN2, stronger effect = lower value 1.02 | S. cerevisiae deletion strains, locus YPR119W, strain clb2, stronger effect = lower value 0.99 | S. cerevisiae deletion strains, locus YPR141C, strain kar3, stronger effect = lower value 0.994 | S. cerevisiae deletion strains, locus YPR163C, strain tif3, stronger effect = lower value 0.99 | S. cerevisiae deletion strains, locus YPR167C, strain met16, stronger effect = lower value 0.989 | S. cerevisiae deletion strains, strain wtn01, stronger effect = lower value 1.03 | S. cerevisiae strains, strain wild type, stronger effect = lower value 1.01
